The list is not random: actives were taken first. Their share in the collection is about 21%.
Cycloheximide cs: Cycloheximide Counterscreen for Small Molecule Inhibitors of Shiga Toxin | cell reporter, cycloheximide protein synthesis inhibition counterscreen | max response, % | 12% of 300,000 active; in the data active = max response mostly above about 13%, no sharp cut-off; inactive = mostly below about 14%; note: read at 38.3 µM for the half of the compounds with a filed dose; 0% is about no effect
NS1 inh: qHTS Assay for Inhibitors of Influenza NS1 Protein Function; Potency, µM (doses to about 46.1 µM), without a hit: top-dose activity, positive = more growth; 0.4% of 270,000 active; AID 2326, 2010; calls by dose curve; note: potency is the fitted concentration of half-maximal effect; actives are rising curves; nearly all actives have a fitted effect of over 50% in size
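S. cerevisiae expressing influenza A NS1, grown in glucose, washed, then diluted 1:100 into pH 6.0 -URA galactose medium with 23 nl compound. Growth recovery read as OD600; NS1-free strain serves as control.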
Pf growth 48h: Primary qHTS for delayed death inhibitors of the malarial parasite plastid, 48 hour incubation; Potency, µM (highest dose often 28.7 µM), without a hit: at the top dose activity change, negative = inhibition, actives largely listed as inhibitors; 5.9% of 310,000 active; P. falciparum luciferase growth in erythrocytes, 48 h; AID 504832, 2011; note: potency is the fitted concentration of half-maximal effect; % is set by controls: 0 for no effect and ±100 for the full control effect
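Cell-based growth assay: transgenic P. falciparum expressing firefly luciferase, cultured in red cells within RPMI 1640 containing 0.5% w/v Albumax, 24 mM bicarbonate and gentamycin. A drop in luciferase activity indicates inhibition.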
Pf growth 96h: Primary qHTS for delayed death inhibitors of the malarial parasite plastid, 96 hour incubation. 6.9% of 320,000 active. Potency, µM (series often up to 28.7 µM), inactives show top-dose activity change, negative = inhibition, hits mostly inhibitors. P. falciparum luciferase reporter growth, 96 h. AID 504834, 2011; note: potency is the fitted concentration of half-maximal effect; % is set by controls: 0 for no effect and ±100 for the full control effect
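Two parasite generations (96 h, 37 C, 5% CO2) of compound exposure in infected erythrocytes (0.05% parasitemia, 2% hematocrit). Luciferase-reporter P. falciparum; decreased luminescence indicates inhibited growth, aimed at apicoplast-acting delayed death.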
Shiga toxin inh: A qHTS for Small Molecule Inhibitors of Shiga Toxin | Vero cells, Shiga toxin protein synthesis inhibition reporter | AID 2315, 2010 | inhibition, % at 38.7 µM | 9.2% of 290,000 active; in the data active = inhibition mostly above about 28%, no sharp cut-off; inactive = mostly below about 43%; note: 0% is about no effect
Active calls of the source: *; [ ] = remark or other dose. Unless noted, calls come from the whole dose curve; as a rule, active = well fitted inhibition curve with a large enough effect; inconclusive = small, poorly fitted or top-dose-only effect, or another doubt; inactive = no such curve, though single readings can be large or run the other way.

COc1cc(/C=N/NC(=O)NC2CCCCC2)cc(OC)c1O was read as Cycloheximide cs -3, NS1 inh 7%, Pf growth 48h -3%, Pf growth 96h -2% and Shiga toxin inh 14.
Screening Cc1cc(N2CCN(c3ccccc3)CC2)nc(NCc2ccccc2)n1 returned Cycloheximide cs 7, NS1 inh -62%, Pf growth 48h inconclusive and Shiga toxin inh 3.
Screening CNC(=O)c1nc(C)n(-c2cc(Cl)ccc2Cl)n1 returned Cycloheximide cs 29*, NS1 inh 10%, Pf growth 48h 0%, Pf growth 96h -13% and Shiga toxin inh 42.
Screening Cc1ccc(NC(=O)CSc2nnc(Cc3ccccc3)o2)cc1 returned Cycloheximide cs 4, Pf growth 48h 97%, Pf growth 96h 12µM* and Shiga toxin inh 11.
`O=C(Nc1ccc(C(=O)N2CCCCC2)cc1)C1CCCCC1` gave Cycloheximide cs -5, NS1 inh 0%, Pf growth 48h 14%, Pf growth 96h inconclusive and Shiga toxin inh 1.
Screening O=C1N=C(N2CCOCC2)S/C1=C\c1ccc(-c2ccccc2Cl)o1 returned Cycloheximide cs 0, NS1 inh 7%, Pf growth 48h 0%, Pf growth 96h inconclusive and Shiga toxin inh -12.
Screening COC(=O)c1cc(-c2ccccc2)n[nH]1 returned Cycloheximide cs 10, NS1 inh -1%, Pf growth 48h 15%, Pf growth 96h -2%[5.75 µM] and Shiga toxin inh 22.
For COc1ccc(-n2c(C)nc3sc4c(c3c2=O)CCCC4)cc1 the results were Cycloheximide cs 11, Pf growth 48h -5%, Pf growth 96h 9% and Shiga toxin inh -19.
Cc1n[nH]c(C)c1CCNC(=O)C1CCC(=O)N(Cc2ccccc2F)C1 (configuration not stated) was read as Cycloheximide cs 3, NS1 inh 24%, Pf growth 48h 16%, Pf growth 96h -41% and Shiga toxin inh 9.
CC(=O)c1cnc(Nc2ccccc2)s1 was read as Cycloheximide cs 34*, NS1 inh -45%, Pf growth 96h 103% and Shiga toxin inh 44.
For O=S(=O)(NC1CC1)c1ccccc1 the results were Cycloheximide cs -2, NS1 inh 5%, Pf growth 48h 5%, Pf growth 96h inconclusive and Shiga toxin inh -10.
Screening COc1ccc(CCN(C)S(=O)(=O)c2ccc(Cl)nc2)cc1OC returned Cycloheximide cs 7, Pf growth 48h -18%, Pf growth 96h 1% and Shiga toxin inh -4.
For Cc1nn(C(C)(C)C)c(OC(=O)c2ccc3c(c2)OCO3)c1S(=O)(=O)c1ccccc1 the results were Cycloheximide cs 37*, NS1 inh -38%, Pf growth 48h 2% and Shiga toxin inh 45.
O=c1[nH]c(CN(CCc2ccccc2)S(=O)(=O)c2ccc(Cl)cc2)nc2ccccc12 was read as Cycloheximide cs 21*, NS1 inh 4%, Pf growth 48h 68%, Pf growth 96h 68% and Shiga toxin inh active.
`O=C(c1ccc(Cl)cc1)C1CCCN(Cc2cccc3cccnc23)C1` (configuration not stated) gave Cycloheximide cs 0, NS1 inh 2%, Pf growth 48h 9.3µM*, Pf growth 96h -5% and Shiga toxin inh -5.
Screening CCN(CC)CCn1nc2c3c(cccc3c1=O)-c1ccccc1-2 returned Cycloheximide cs -2, NS1 inh -4%, Pf growth 48h 4.1µM*, Pf growth 96h 19% and Shiga toxin inh -20.
For Cc1ccc(S(=O)(=O)Nc2ccc(C(=O)NCc3cccnc3)cc2)cc1 the results were Cycloheximide cs -1, NS1 inh -3%, Pf growth 48h 3%, Pf growth 96h inconclusive and Shiga toxin inh -10.
For COc1ccc(C2(O)CCN(C(=O)NC3CCCCC3)CC2)cc1 the results were Cycloheximide cs 13, NS1 inh 4%, Pf growth 48h -5%, Pf growth 96h -25% and Shiga toxin inh 24.
Screening CC(C)NC(=O)c1ccc(COc2cc(Cl)ccc2Cl)o1 returned Cycloheximide cs 9, NS1 inh -37%, Pf growth 48h inconclusive, Pf growth 96h 15% and Shiga toxin inh 14.
For Cc1nn(C)c(C(=O)NC2C3CC4CC(C3)CC2C4)c1Cl (configuration not stated) the results were Cycloheximide cs -1, NS1 inh -30%, Pf growth 48h -2%, Pf growth 96h 11% and Shiga toxin inh -5.
`CCn1c2ccccc2c2cc(/C=N/n3cnnc3)ccc21` gave Cycloheximide cs -2, NS1 inh -107%, Pf growth 96h -16% and Shiga toxin inh -17.
Screening O=[N+]([O-])c1cc(C(F)(F)F)cc([N+](=O)[O-])c1N1CCN(S(=O)(=O)c2ccccc2)CC1 returned Cycloheximide cs -4, NS1 inh 3%, Pf growth 48h inconclusive, Pf growth 96h 15µM* and Shiga toxin inh -4.
Cc1ccc(C(c2c(C)nn(-c3ccccc3)c2N)c2c(C)nn(-c3ccccc3)c2N)cc1 was read as Cycloheximide cs -4, NS1 inh 8%, Pf growth 48h 10µM*, Pf growth 96h 13µM* and Shiga toxin inh -7.
For O=C(N/N=C/C=C\c1ccccc1[N+](=O)[O-])c1cccs1 the results were Cycloheximide cs 12, NS1 inh -1%, Pf growth 48h 17%, Pf growth 96h 2.9µM* and Shiga toxin inh 12.
`COc1ccc(CN2CCCC(CNC(=O)c3ccc(F)cc3)C2)c(C)c1C` (configuration not stated) gave Cycloheximide cs -3, NS1 inh -2%, Pf growth 48h -17%, Pf growth 96h 10µM* and Shiga toxin inh -29.
CC(C)(C)c1ccc(C(=O)Nc2cccc(C(=O)N3CCOCC3)c2)cc1 was read as Cycloheximide cs 45*, NS1 inh -9%, Pf growth 48h 75%, Pf growth 96h -38% and Shiga toxin inh 57*.
For CCCCn1c(N)c(N(CC)C(=O)C2=NN(c3ccccc3)C(=O)CC2)c(=O)[nH]c1=O the results were Pf growth 48h 0% and Pf growth 96h 2%.
Cc1ccc2c(c1)N1C(=O)c3ccccc3C1C1=C(CC(C)(C)CC1=O)N2 (configuration not stated) was read as Cycloheximide cs -1, NS1 inh 19%, Pf growth 48h inconclusive, Pf growth 96h -4% and Shiga toxin inh -6.
For COc1ccc(Cl)cc1NC(=O)C(C)N(C)Cc1cccc(Cl)c1Cl (configuration not stated) the results were Cycloheximide cs -3, NS1 inh -2%, Pf growth 48h 12µM*, Pf growth 96h 6.6µM* and Shiga toxin inh -16.
